Data on 40 molecules can be found in PubChem BioAssay (NCI).

Molecules are shown by their SMILES. This is part of a sample that, as a whole, favours compounds with a hit. Of some 79,000 tested, about 15% had one in any assay. Active and inactive are the calls of the source. Rule as the data show it: active = growth inhibition above about 70%; inactive = the rest.

This assay can be described thus: NCI Yeast Anticancer Drug Screen. Data for the rad50 strain (AID 155).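 Also: 0% = growth of vehicle-only cultures of the same strain.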 As to conditions: S. cerevisiae rad50 strain growth inhibition; at 50.0 µM; active compounds read high. The essentials: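 Cells are treated with compound, grown, and their growth is then scored against vehicle-only cultures of the same repair-deficient yeast strain.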
In the case of `Cc1ccc(C(N)=O)cc1`, the growth inhibition was 20% (inactive).

As to `O=C1CC2(CCN(Cc3ccccc3)CC2)C(=O)N1N1CCCCC1`, the growth inhibition is 50.9% (inactive).

`O=[N+]([O-])c1ccc(SN2CCCCC2CC2CCCCC2)c([N+](=O)[O-])c1` (stereo not given): the growth inhibition is 19.9% (inactive).

In the case of `O=P(OC1=NCCN1Cc1ccccc1)(OC1=NCCN1Cc1ccccc1)N1CC1`, the growth inhibition was 16.9% (inactive).

Take `Nc1ccc(N(C(=O)c2ccccc2)C(=O)c2ccccc2)c(-c2ccccc2)c1`: the growth inhibition is 19.9% (inactive).

Regarding `C[C@@H](CC(=O)O)OC1OC(COC(=O)C(C)(C)C)C(OC(=O)C(C)(C)C)C(OC(=O)C(C)(C)C)C1OC(=O)C(C)(C)C` (stereo not given in full), the growth inhibition is 4.25% (inactive).

In the case of `OCCNCc1cccc(-c2ccccc2)c1O`, the growth inhibition was 24.6% (inactive).

Consider `Cc1ccc2cccnc2c1`, for which the growth inhibition was 21.9% (inactive).

In the case of `NCCNC(=O)c1ccccc1`, the growth inhibition is -6.5% (inactive).

Consider `COC(=O)N1N=C(c2ccccc2)C(C(=O)OC)(C(=O)OC)c2ccccc21`, for which the growth inhibition is 45.7% (inactive).

Regarding `CCOP(=O)(OCC)C(Cc1cn(S(=O)(=O)c2ccc(C)cc2)cn1)C(=O)O` (stereo not given), the growth inhibition was -14.2% (inactive).

For `O=C(O)c1cc(C(=O)O)nc(C(=O)O)c1`, the growth inhibition is -23.9% (inactive).

Regarding `NC(=O)N/N=C/c1ccccc1N`, the growth inhibition was 5.85% (inactive).

Consider `O=C(O)C1OCOC2C(CO)OCOC12` (stereo not given), for which the growth inhibition is 11.8% (inactive).

With `CC(C)(C)/C(=N\O)c1ccccc1`, the growth inhibition is -8.8% (inactive).

As to `CN(C)CCN(C)CC(C)(C)C(=O)/C=C/c1ccccc1`, the growth inhibition was -26% (inactive).

In the case of `CC(c1ccccc1)C1(C)NC(=O)NC1=O` (stereo not given), the growth inhibition was -12.4% (inactive).

In the case of `CC(=O)OCCn1c([N+](=O)[O-])cnc1/C=[N+](/C)[O-]`, the growth inhibition was 11.2% (inactive).

Consider `CSc1nc(C)cc(Nc2ccc(O)c(CN3CCOCC3)c2)n1`, for which the growth inhibition is 6.1% (inactive).

On to `O=C(Nc1cccc(F)c1)Oc1ccc(OCc2ccccc2)cc1`, for which the growth inhibition was 3.8% (inactive).

For the molecule `Cc1nc2ccccn2c1N=Nc1ccc(C(=O)NN)cc1`, the growth inhibition was 7.3% (inactive).

`CC1(C)c2ccccc2C(=O)C12CCC(=O)CC2`: the growth inhibition is 9.2% (inactive).

Take `O=C1C(=S)Nc2cccc(F)c21`: the growth inhibition was 38% (inactive).

As for `COc1ccccc1OC(=O)Nc1ccc(S(=O)(=O)N(C)C)cc1`, the growth inhibition is 28.2% (inactive).

On to `N#Cc1ccccc1NC(=O)Nc1ccc(Cl)cc1Cl`, for which the growth inhibition is 16.4% (inactive).

Consider `Cc1nn(C(=O)c2ccc(Cl)cc2)c2c1C(c1ccc(Cl)cc1)SC(N)=N2` (stereo not given), for which the growth inhibition was 9.95% (inactive).

Turning to `CC1CCCC(=O)CC1` (stereo not given), the growth inhibition was 7.35% (inactive).

In the case of `CC(C)(C)c1ccc(OS(=O)(=O)c2ccccc2)c(Cl)c1`, the growth inhibition was -8.25% (inactive).

Take `CCCCOC(=O)CC1CCCCC1`: the growth inhibition is -15.3% (inactive).

On to `COc1ccc(OC(=O)Nc2cccc(C(C)=O)c2)cc1`, for which the growth inhibition is 8.35% (inactive).

With `OC12CC/C(=N/OCc3ccccc3)CC1c1ccccc12` (stereo not given), the growth inhibition was 11.2% (inactive).

Turning to `CC(C)(C)NC(=O)NCCCCCCNC(=O)NC(C)(C)C`, the growth inhibition is -15.5% (inactive).

Take `c1ccc(P(CCCP(c2ccccc2)c2ccccc2)c2ccccc2)cc1`: the growth inhibition was -15.7% (inactive).

Consider `CC(=O)NC(C=O)OCC=O` (stereo not given), for which the growth inhibition was 0% (inactive).

On to `CCCc1nc2c([nH]1)c(=O)n(C)c(=O)n2C`, for which the growth inhibition was 22.6% (inactive).

Turning to `CC(=O)NOCC1NC(=O)C(CONC(C)=O)NC1=O` (stereo not given), the growth inhibition is 14% (inactive).

As to `CCN=C(N)CSS(=O)(=O)O`, the growth inhibition was -1.9% (inactive).

As for `CCOc1ccc2c(c1)C(C)(C)CCC2(C)C`, the growth inhibition is 3.55% (inactive).

In the case of `CC(C)(C)NC(=O)C12C3C4C1C1C2C3C41C(=O)NC(C)(C)C` (stereo not given), the growth inhibition was -19.3% (inactive).

As to `O=C1c2ccccc2-c2ccc(N3C(=O)c4c(Br)c(Br)c(Br)c(Br)c4C3=O)cc21`, the growth inhibition was 10.6% (inactive).
